# Assay results published in PubChem BioAssay AID431 (Sanford-Burnham Center for Chemical Genomics, 2006).
# About 1,100 (1.7%) of roughly 63,000 compounds were called active. What follows is part of a selection rich in actives, with near analogues and random picks from the rest. Measured potencies and affinities stand elsewhere. Values without a mark were called inactive.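 How the source made its calls: active means compounds whose percent cytotoxicity in the single-dose primary screen, scaled between solvent and toxic-drug controls, exceeds 50; inactive means the rest.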
# Assay: viability loss of HPDE-C7K cells – cell-based, fluorescence, HTS, primary screen (AID 431);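 further: 0% = DMSO solvent wells and 100% = doxorubicin-treated wells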
# Details: HPDE-C7K KRASV12 cells, Alamar Blue viability, 48 h; at 10 µM; stronger effect = higher value
row,SMILES,cytotoxicity
1,COc1ccc(-c2csc(N3CCOCC3)n2)cc1OC,2.9%
2,COC(=O)C1=C(C)OC(N)=C(C#N)C1C1CCCCC1 (stereo not drawn),-11.1%
3,Cc1ccc2[nH]c3c(N4CCOCC4)ncnc3c2c1,16.2%
4,C#CC(C)(C)NC(=O)c1ccccc1OC,-11.3%
5,Cn1c(SCC(=O)N2CCN(c3ccccc3)CC2)nnc1-c1cc2ccccc2o1,10.4%
6,CCc1c(C)c(C#N)c2nc3ccccc3n2c1N(C)C,10.9%
7,O=C(COn1nnc2ccc(C(F)(F)F)cc21)Nc1nnc(-c2ccccc2)o1,59.2% (active)
8,C=C(C)COc1ccc(-c2ncncc2Oc2ccc(OC)cc2)c(O)c1,17.6%
9,CCOC(=O)N1CCN(c2c(-c3ccccc3)c3cc(Cl)ccc3[nH]c2=O)CC1,-2.7%
10,CCn1c(=O)cc(OCC(=O)Nc2cc(C)ccn2)c2ccccc21,-3.3%
11,COc1ccccc1-c1nnc(Nc2nc3c(OC)cccc3s2)o1,56.1% (active)
12,O=C(c1ccco1)N1CCN(c2ncnc3c2cnn3-c2ccccc2)CC1,-0.8%
13,CC(C)CCN1C(=O)c2ccc(C(=O)NCC3CCCO3)cc2C1=O (stereo not drawn),-6.8%
14,CSc1nc2cc(Cl)ccc2s1,-3.5%
15,Cc1ccc(CCN2CC(C(=O)NCCCN3CCOCC3)CC2=O)cc1 (stereo not drawn),2%
16,CCOC(=O)N1CCN(c2nc(C)c3c(n2)CC(C)CC3=O)CC1 (stereo not drawn),-14.7%
17,CCOc1cc(N2CCOCC2)c(OCC)cc1NC(=O)COc1cccc2cccnc12,51% (active)
18,O=C(O)Cc1nc2nc3c(c(=O)n2[nH]1)CCCC3,2%
19,CCOc1ccccc1N1CC(O)=C(c2nc3ccccc3s2)C1=N,64.8% (active)
20,N#CC1=C(SCC(=O)NC2CC2)NC(=O)C(C#N)C12CCCCC2 (stereo not drawn),-27.1%
21,CC(C)OC(=O)CSc1nnc(-c2cnccn2)n1C,-7.5%
22,Cc1ccc(SCc2[nH]nc3c2C(c2ccc(C)o2)C(C#N)=C(N)O3)cc1 (stereo not drawn),10.8%
23,COC(=O)C1=C(C)N(c2ccc(F)c(Cl)c2)C(=O)C1,0.2%
24,Oc1ccc(Nc2nc(NCC3CCCO3)c3ccccc3n2)cc1 (stereo not drawn),46.8%
25,CC(C)c1ccc(OC(=O)NCCO)cc1,-6.6%

row,SMILES,cytotoxicity
1,C=CCn1c(SCCN2CCOCC2)nc2c1c(=O)[nH]c(=O)n2C,-10.8%
2,Cc1cc(NC(=O)CN2CCN(c3ncccn3)CC2)no1,-2.6%
3,O=C(NCCN1CCN(c2ccccc2F)CC1)C1c2ccccc2C(=O)N2CCc3ccccc3C12 (stereo not drawn),-3.5%
4,COc1ccc(NC(=O)CN2CCN(S(=O)(=O)c3ccc(C(C)C)cc3)CC2)cc1OC,-1.5%
5,CCOc1ccc2[nH]c(=O)c(CN(Cc3ccco3)C(=O)c3cccc(F)c3)cc2c1,82% (active)
6,O=C(CCCN1CCOCC1)c1ccc2c(c1)OCCO2,-11.1%
7,CC(C)n1c(C(=O)OCC(=O)NCc2ccc3c(c2)OCO3)cc2sccc21,22.7%
8,COc1ccc(NC(=O)CSc2nnc(-c3ccccc3)n2Cc2ccco2)c(OC)c1,-5.5%
9,COCCn1c(SCC(=O)N2CCCCC2)nc2ccccc2c1=O,4.9%
10,CCOC(=O)C1=C(C)C(c2ccc(OC)cc2OC)NC(=O)N1 (stereo not drawn),-21.1%
11,C=CCn1c(O)c(C2=c3ccccc3=NC2=O)s/c1=N/c1nccs1,-2.3%
12,O=C(Cn1c(=O)oc2cc(S(=O)(=O)NCc3ccccc3)ccc21)NCc1ccco1,2.7%
13,C[C@]12CC[C@@H]3c4ccc(O[C@@H]5O[C@H](C(=O)O)[C@@H](O)[C@H](O)[C@H]5O)cc4CC[C@H]3[C@@H]1C[C@@H](O)[C@@H]2O,-13.5%
14,COc1ccccc1NC(=O)c1cc2n(n1)C(C(F)(F)F)CC(c1ccc3c(c1)OCO3)N2 (stereo not drawn),41.8%
15,CC(C)Cn1c(SCC(=O)NC2CCCc3ccccc32)nc(O)cc1=O (stereo not drawn),-9.4%
16,CC1(C)CC(=O)C2=C(C1)OC(=O)C2(NC(=O)c1cccs1)C(F)(F)F (stereo not drawn),-9.1%
17,Cc1ccc(/C(O)=C2\C(=O)C(=O)N(c3cc(C)on3)C2c2cccc(Cl)c2)cc1 (stereo not drawn),55.9% (active)
18,COc1ccc(NC(=O)Cn2nnc(-c3ccccc3NC(=O)c3cccs3)n2)cc1,9.5%
19,O=C(CSc1ncnc2ccccc12)N1CCCC1,-10.1%
20,COc1ccc(S(=O)(=O)N2CCCCC2)cc1C(C)C,-10.6%
21,Cn1c(=O)[nH]c(=O)c2c1nc(Sc1ncccn1)n2CCCc1ccccc1,3.9%
22,c1ccc(-c2noc(CN3CCN(C(c4ccccc4)c4ccccc4)CC3)n2)cc1,-6.9%
23,O=C(c1cc(-c2cccs2)on1)N1CCOCC1,2.8%
24,CCOC(=O)C1=C(CS(=O)(=O)c2ccccc2)NC(=O)NC1c1ccccc1OCC (stereo not drawn),-3.7%
25,CCOC(=O)c1sc(NC(=O)c2ccc(CC)s2)nc1C,4.6%

row,SMILES,cytotoxicity
1,CC(=O)Nc1ccc(-c2cn3ccsc3n2)cc1,6.9%
2,O=C1SC(SCc2ccccc2)=N/C1=C\c1ccco1,42.6%
3,CCCCCC(=O)N1CCN(c2ccc(C(C)=O)cc2F)CC1,0.9%
4,COc1cccc(N(CC(=O)Nc2ccccc2C)S(C)(=O)=O)c1,14.1%
5,CCc1ccc2c(COC(=O)c3n[nH]c4ccccc34)cc(=O)oc2c1,17.5%
6,COCCNC(=O)c1c(N)n(-c2cccc(C)c2)c2nc3ccccc3nc12,26.4%
7,C=CCn1c(N)nc2ccccc21,-9.7%
8,CCOC(=O)CN(Cc1ccccc1)S(=O)(=O)c1ccc(NC(C)=O)cc1,8.6%
9,COCCOC(=O)c1[nH]c2c(c1C)C(=O)CC(c1ccc(N(C)C)cc1)C2 (stereo not drawn),-10.1%
10,O=C(c1ccc(F)cc1)c1ccc(N2CCCC2)cc1,-11%
11,COc1ccc(C(=O)c2sc(NC(C)C)nc2N)cc1OC,-12.6%
12,Cc1cc(N2C(=O)C(=O)/C(=C(/O)c3ccccc3)C2c2cccc(Br)c2)no1 (stereo not drawn),0.9%
13,Cc1ccc(/C=c2/sc3nnc(-c4ccccc4Cl)n3c2=O)o1,50.1% (active)
14,Cc1nc(NCC2CCCO2)c2oc3ccccc3c2n1 (stereo not drawn),6.5%
15,N#CC1=C(SCC(=O)NC23CC4CC(CC(C4)C2)C3)NC(=O)C(C#N)C12CCCCC2 (stereo not drawn),45.6%
16,CCC(NC(=O)OC(C)(C)C)C(=O)Oc1ccc2c3c(c(=O)oc2c1)CCC3 (stereo not drawn),-7.2%
17,COc1ccc(-n2nnc3c(SCC(=O)NCC4CCCO4)ncnc32)cc1 (stereo not drawn),2.8%
18,CC(=O)Nc1ccc(S(=O)(=O)c2ccc(N)cc2)cc1,-14.7%
19,O=C1N(CN2CCN(c3cccc(Cl)c3)CC2)c2ccccc2C12OCCCO2,0%
20,COc1ccccc1-c1cc(C(F)(F)F)nc(N2CCOCC2)n1,-4.5%
21,CC(C)CC(=O)Nc1cccc(-c2cn3ccsc3n2)c1,11.7%
22,Cc1cc(C)c2c(CN3CCN(C)CC3)cc(=O)oc2c1,9.6%
23,CCOC(=O)c1ccccc1NC(=O)COC,-2.8%
24,CCN(CC)CCCNC(=O)Cn1cc2c(n1)CCC(C)C2 (stereo not drawn),3.7%
25,COc1ccccc1C(c1nnnn1Cc1ccccc1)N1CCN(c2nc3ccccc3s2)CC1 (stereo not drawn),-13%

row,SMILES,cytotoxicity
1,COc1ccc(CCN2C(=O)c3[nH]nc(-c4ccccc4O)c3C2c2ccccc2)cc1OC (stereo not drawn),24%
2,CCCc1nc(NCc2ccco2)c(C#N)c2c1COC(C)(C)C2,1.1%
3,Oc1ccc(Nc2nc(N3CCCC3)c3ccccc3n2)cc1,94.4% (active)
4,COc1ccc(S(=O)(=O)N(CC(=O)N2CCN(C)CC2)C2CCCCC2)cc1OC,0.2%
5,O=C(CCC(=O)N(c1ccccc1)C(C(=O)NC1CCCC1)c1ccncc1)Nc1cccnc1 (stereo not drawn),-0.5%
6,O=C(c1c[nH]c2ccccc12)C(O)C(c1ccccc1)N1CCOCC1 (stereo not drawn),-15.9%
7,CCOc1cccc(-n2nnnc2-c2ccc(OC)cc2)c1,52.1% (active)
8,C=CCn1c(=N)n(CC(=O)OC)c2ccccc21,8.1%
9,CCN(CC)c1ccc2cc(-c3nnc(-c4ccncc4)o3)c(=O)oc2c1,71.1% (active)
10,Cc1ccc(C(=O)N2CCCC2)cc1S(=O)(=O)Nc1ccccc1,-7%
11,CCOC(=O)c1cc2c(=O)n3cccc(C)c3nc2n(C)c1=N,58.1% (active)
12,Nc1nonc1C(=O)NCCNCc1cc(Br)ccc1OCc1ccccc1F,17.1%
13,Cc1ccc(C(=O)C(C)OC(=O)C2CC(=O)N(C3CCCCC3)C2)cc1 (stereo not drawn),-11.4%
14,N#CC1=C2SCN(c3ccccc3)CN2C(=O)CC1c1cccs1 (stereo not drawn),2.6%
15,COC(=O)CSC1=C(C#N)C(c2ccccc2)CC(=O)N1 (stereo not drawn),-15.7%
16,CCOC(=O)C1CCN(C(=O)CCn2c(=O)[nH]c3ccccc3c2=O)CC1,-4.8%
17,CC(=O)c1cc(F)c(N2CCCC2)cc1C,-6.1%
18,CCn1c(SCC(=O)Nc2cc(C)ccc2C)nc2c(c1=O)SC(C)C2 (stereo not drawn),8.9%
19,CCOC(=O)CSc1nc2cc(C)ccc2cc1C#N,-2.4%
20,CCO/C=N/c1c(C#N)c(CC#N)nn1-c1ccccc1,-4.3%
21,COC(=O)Cc1cc(=O)n(-c2ccccc2)[nH]1,-4.1%
22,CCc1ccc2oc(-c3cc(N)ccc3O)nc2c1,7.1%
23,CCn1c(=O)cc(OCC(=O)N2CCN(C(=O)c3ccco3)CC2)c2ccccc21,-0.6%
